Experimental findings from PubChem BioAssay AID624151 (Broad Institute, 2012) are described below.

The whole screen tested about 28,000 compounds, of which about 410 (1.5%) were called active. Only a selection was taken, and actives are over-represented in it overall. A number with no mark means an inactive call. Rule as the data show it: active = activation above about 52%; inconclusive = no clear call, values can overlap the other calls; inactive = below that.

A short description of the test: mutant p53 pathway re-activators, primary screen, cell-based, SW480, luciferase, single point, HTS (AID 624151). Conditions: SW480 PUMA-promoter luciferase, p53 mutant reactivation; at 9.98 µM; active compounds read high.
Consider `O=C(CSc1nnc(-c2ccncc2)n1-c1ccccc1)Nc1ccc(Cl)c(Cl)c1`, for which the activation is 16.3%.

Turning to `CC(C)Cc1nc(SCC(=O)Nc2ccc3ccccc3c2)n[nH]1`, the activation is 9.32%.

In the case of `C[C@H]1CN([C@@H](C)CO)C(=O)c2cc(-c3cccc(C(=O)N(C)C)c3)cnc2O[C@H]1CN(C)S(=O)(=O)c1ccccc1`, the activation is 10.1%.

Regarding `CCCN(C)C[C@@H]1Oc2cc(-c3cccc(C#N)c3)ccc2S(=O)(=O)N([C@@H](C)CO)C[C@@H]1C`, the activation is 2.45%.

As for `COc1cc(NC(=S)NCCN2CCOCC2)c(OC)cc1Cl`, the activation is -5.79%.

For the compound `COC(=O)c1cc(OC)c(OC)cc1NC(=O)c1cc(-c2ccc(C)o2)nc2ccccc12`, the activation is 21.7%.

Take `C[C@H](O)C#Cc1cnc2c(c1)C(=O)N([C@@H](C)CO)C[C@H](C)[C@H](CN(C)C(=O)c1ccccc1)O2`: the activation is 10.7%.

For `COc1ccc(NC(=O)CSC2CC(=O)N(c3ccc(F)cc3)C2=O)cc1` (stereo unspecified), the activation is -1.05%.

`CCc1ccccc1NC(=O)COc1cc(O)c2c(=O)cc(-c3ccccc3)oc2c1`: the activation was -9.5%.

As to `COc1cccc(C#Cc2cnc3c(c2)C(=O)N([C@@H](C)CO)C[C@H](C)[C@@H](CN(C)C(C)=O)O3)c1`, the activation was 1.26%.

Consider `Cc1ccc(-c2nc3cc(NC(=O)COc4ccc([N+](=O)[O-])cc4)ccc3o2)cc1C`, for which the activation is 21.6%.

With `COc1ccc(NC(=O)CSc2nncc3ccccc23)c([N+](=O)[O-])c1`, the activation is 4.65%.

On to `COc1ccccc1NC(=O)CSc1ncc(-c2ccccc2)nn1`, for which the activation was 36.5%.

Regarding `CNC[C@H]1Oc2cc(C#CC(C)(C)O)ccc2S(=O)(=O)N([C@@H](C)CO)C[C@@H]1C`, the activation is 15.9%.

With `COc1ccc(NC(=O)N(C)C[C@H]2Oc3cc(-c4ccncc4)ccc3S(=O)(=O)N([C@H](C)CO)C[C@H]2C)cc1`, the activation is -12.4%.

On to `CCOc1ccc(OCC(=O)Nc2cc(C)c(Cl)cc2OC)cc1`, for which the activation is 8.21%.

`CS(=O)(=O)N(CC(=O)Nc1ccc(Br)cc1)c1cc(Cl)c(Cl)cc1Cl`: the activation was -23.8%.

On to `C[C@H]1CN([C@@H](C)CO)C(=O)c2cc(-c3ccc(C#N)cc3)cnc2O[C@@H]1CN(C)Cc1ccncc1`, for which the activation is -0.372%.

With `COc1ccc(N(CC(=O)Nc2ccccc2F)S(C)(=O)=O)cc1`, the activation is -10.8%.

`COc1ccc(OC)c2c1CC(C)(C)N=C2SC`: the activation is -18.5%.

Consider `COc1c(O)cc2oc(-c3ccc(O)c(O)c3)cc(=O)c2c1O`, for which the activation is 89.5% (active).

On to `C[C@H](CO)N1C[C@H](C)[C@H](CN(C)Cc2cccc(C(=O)O)c2)Oc2ncc(-c3ccccc3F)cc2C1=O`, for which the activation was 5.45%.

`C[C@@H]1CN([C@@H](C)CO)S(=O)(=O)c2ccc(C#CC3(O)CCCC3)cc2O[C@H]1CN(C)C(=O)c1ccncc1`: the activation was 7.47%.

On to `CC(=O)c1cccc(NC(=O)C(C)N(c2ccc(C)cc2)S(C)(=O)=O)c1` (stereo unspecified), for which the activation is 0.89%.

Take `CC(C)CC#Cc1cnc2c(c1)C(=O)N([C@@H](C)CO)C[C@H](C)[C@@H](CN(C)Cc1ccccc1C(=O)O)O2`: the activation was -10.9%.

In the case of `Cc1ccc(C(C)C)cc1OCC(O)Cn1cnc2ccccc21` (stereo unspecified), the activation was -15.4%.

In the case of `CCCNC(=O)N(C)C[C@@H]1Oc2ncc(-c3cccc(C#N)c3)cc2C(=O)N([C@@H](C)CO)C[C@@H]1C`, the activation was 2.46%.

For the compound `O=C(CS(=O)(=O)c1ccccc1)Nc1ccccc1O`, the activation was 7.6%.

As to `COc1cc(NC(=O)COc2ccc(Br)cc2)ccc1NC(=O)c1ccccc1Cl`, the activation was 20.3%.

For `O=C(O)CCSc1nnc2c(n1)[nH]c1ccccc12`, the activation was -2.83%.

As for `CCCNC(=O)N(C)C[C@H]1Oc2cc(C#CC(C)(C)O)ccc2S(=O)(=O)N([C@H](C)CO)C[C@@H]1C`, the activation was 14.1%.

For `COc1ccc(NC(=O)CSc2nnnn2C)cc1Cl`, the activation is 47.7%.

Consider `CC(C)C#Cc1ccc2c(c1)O[C@@H](CN(C)Cc1ccncc1)[C@@H](C)CN([C@@H](C)CO)S2(=O)=O`, for which the activation is -4.79%.

As for `COc1ccc(Cl)cc1NC(=O)CSc1nnc(-c2ccc(Cl)c(Cl)c2)n1C`, the activation is 1.7%.

In the case of `COCCNC(=O)C[C@@H]1C[C@@H]2c3cc(NC(=O)Nc4ccc(C(F)(F)F)cc4)ccc3O[C@@H]2[C@@H](CO)O1`, the activation is 11.3%.

On to `Cc1ccc([N+](=O)[O-])cc1NC(=O)CSC1=NCCS1`, for which the activation was -5.18%.

Consider `Cc1nc(SCC(=O)Nc2ccc(C(=O)O)cc2)[nH]c(=O)c1C`, for which the activation was -11.8%.

For `CNC[C@H]1Oc2ncc(-c3ccccc3C)cc2C(=O)N([C@@H](C)CO)C[C@@H]1C`, the activation is 6.16%.

Turning to `Cc1ccc(C)c(OCC(=O)Nc2ccccc2C#N)c1`, the activation is 121% (active).

Consider `O=C(C[C@H]1C[C@H]2c3cc(NC(=O)Nc4ccccc4F)ccc3O[C@H]2[C@H](CO)O1)NCc1ccccn1`, for which the activation is 3.57%.

As for `CCOC(=O)c1c(NC(=S)Nc2cnccn2)sc2c1CCCCCC2`, the activation is -14.1%.

Take `COc1ccccc1NC(=O)N(C)C[C@@H]1Oc2ncc(Br)cc2C(=O)N([C@@H](C)CO)C[C@@H]1C`: the activation was 3.31%.

Turning to `COc1ccccc1-c1nnc(SCC(=O)Nc2ccccc2)o1`, the activation is 28.3%.

In the case of `COc1ccc(S(=O)(=O)N(C)CC(=O)Nc2ccc3c(c2)OCCO3)cc1OC`, the activation was -12.9%.

On to `Cc1ccc(S(=O)(=O)c2nc(-c3cccs3)oc2NCc2cccnc2)cc1`, for which the activation is -4.49%.

In the case of `Cc1csc2nc(SCC(=O)Nc3ccc([N+](=O)[O-])cc3)[nH]c(=O)c12`, the activation is 15.6%.
